Data from the supplement of paper PMC10849652.
Targets with a hit are over-represented here; the source holds about 7,900 in all. About 0.6% of all pairs of compound and target were hits. Values without a mark were called inactive.

Key:
Assay in all cases: log2 fold change, soluble protein after heating vs DMSO (PISA); higher = thermal stabilisation; K562 cells, 10 uM, 30 min; active = over 0.2 and 3.5 SD of the protein, either way, in both replicates (recomputed)
bafetinib = compound: Cc1ccc(NC(=O)c2ccc(CN3CC[C@H](N(C)C)C3)c(C(F)(F)F)c2)cc1Nc1nccc(-c2cncnc2)n1 [bafetinib]
Procedure, shortened: (§1)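 Soluble protein was quantified by TMTpro 16plex LC-MS/MS after channel sums were equalised. It was obtained as the supernatant after 21,000xg for 90 min from pooled aliquots of K562 cells (2×10^6 cells/mL, 10 μM compound, 30 min) heated for 3 min across 48°C-58°C and extracted in PBS with 0.5% NP-40 at 4°C. Thermal stability values are relative to control samples and come from duplicates. They are given as log2 fold changes.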

[1] = compound: Cc1cccc(CC(=O)N2CCc3c2ccc(-c2cn(C)c4ncnc(N)c24)c3F)n1
Procedure, shortened: as §1

nilotinib = compound: Cc1cn(-c2cc(NC(=O)c3ccc(C)c(Nc4nccc(-c5cccnc5)n4)c3)cc(C(F)(F)F)c2)cn1 [nilotinib]
Procedure, shortened: as §1

[2] = compound: Cc1nc(Nc2n[nH]c3c2CN(C(=O)N[C@H](CN(C)C)c2ccccc2)C3(C)C)c2sccc2n1
Procedure, shortened: as §1

[3] = compound: Cc1ncc(-c2ccnc(Nc3ccc(S(C)(=O)=O)cc3)n2)n1C(C)C
Procedure, shortened: as §1

[4] = compound: Cn1cc(-c2ccc3c(c2)CCN3C(=O)Cc2cccc(C(F)(F)F)c2)c2c(N)ncnc21
Procedure, shortened: as §1

[5] = compound: Cn1cc(-c2ccc3nnc(C(F)(F)c4ccc5ncccc5c4)n3n2)cn1
Procedure, shortened: as §1

tipifarnib = compound: Cn1cncc1[C@@](N)(c1ccc(Cl)cc1)c1ccc2c(c1)c(-c1cccc(Cl)c1)cc(=O)n2C [tipifarnib]
Procedure, shortened: as §1

mubritinib = compound: FC(F)(F)c1ccc(/C=C/c2nc(COc3ccc(CCCCn4ccnn4)cc3)co2)cc1 [mubritinib]
Procedure, shortened: as §1

dasatinib = compound: Cc1nc(Nc2ncc(C(=O)Nc3c(C)cccc3Cl)s2)cc(N2CCN(CCO)CC2)n1 [dasatinib]
Procedure, shortened: as §1

UniProt Q96GF1, sequence (Q96GF1 whole entry, looked up): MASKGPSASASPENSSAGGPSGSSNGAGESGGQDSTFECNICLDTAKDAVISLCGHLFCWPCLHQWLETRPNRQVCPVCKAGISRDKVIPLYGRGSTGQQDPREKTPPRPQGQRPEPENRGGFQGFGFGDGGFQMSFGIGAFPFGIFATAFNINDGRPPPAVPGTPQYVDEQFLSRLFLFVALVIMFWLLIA
UniProt Q86X27, sequence (Q86X27 whole entry, looked up): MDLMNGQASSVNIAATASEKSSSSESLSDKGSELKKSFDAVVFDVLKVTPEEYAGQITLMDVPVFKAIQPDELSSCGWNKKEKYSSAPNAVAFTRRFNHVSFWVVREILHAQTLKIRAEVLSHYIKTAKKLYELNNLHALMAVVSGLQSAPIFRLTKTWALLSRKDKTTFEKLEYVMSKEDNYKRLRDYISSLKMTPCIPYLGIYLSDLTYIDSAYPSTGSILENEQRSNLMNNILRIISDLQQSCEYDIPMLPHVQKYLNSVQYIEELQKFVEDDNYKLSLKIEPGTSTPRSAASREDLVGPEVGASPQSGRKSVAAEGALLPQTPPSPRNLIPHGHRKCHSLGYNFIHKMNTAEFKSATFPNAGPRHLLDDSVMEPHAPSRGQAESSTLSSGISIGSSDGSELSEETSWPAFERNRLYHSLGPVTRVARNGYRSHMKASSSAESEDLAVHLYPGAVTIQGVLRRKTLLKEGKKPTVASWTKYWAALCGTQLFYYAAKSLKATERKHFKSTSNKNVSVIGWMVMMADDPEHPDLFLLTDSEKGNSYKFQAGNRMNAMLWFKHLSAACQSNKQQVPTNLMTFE
UniProt Q8WZA2, sequence (Q8WZA2 whole entry, looked up): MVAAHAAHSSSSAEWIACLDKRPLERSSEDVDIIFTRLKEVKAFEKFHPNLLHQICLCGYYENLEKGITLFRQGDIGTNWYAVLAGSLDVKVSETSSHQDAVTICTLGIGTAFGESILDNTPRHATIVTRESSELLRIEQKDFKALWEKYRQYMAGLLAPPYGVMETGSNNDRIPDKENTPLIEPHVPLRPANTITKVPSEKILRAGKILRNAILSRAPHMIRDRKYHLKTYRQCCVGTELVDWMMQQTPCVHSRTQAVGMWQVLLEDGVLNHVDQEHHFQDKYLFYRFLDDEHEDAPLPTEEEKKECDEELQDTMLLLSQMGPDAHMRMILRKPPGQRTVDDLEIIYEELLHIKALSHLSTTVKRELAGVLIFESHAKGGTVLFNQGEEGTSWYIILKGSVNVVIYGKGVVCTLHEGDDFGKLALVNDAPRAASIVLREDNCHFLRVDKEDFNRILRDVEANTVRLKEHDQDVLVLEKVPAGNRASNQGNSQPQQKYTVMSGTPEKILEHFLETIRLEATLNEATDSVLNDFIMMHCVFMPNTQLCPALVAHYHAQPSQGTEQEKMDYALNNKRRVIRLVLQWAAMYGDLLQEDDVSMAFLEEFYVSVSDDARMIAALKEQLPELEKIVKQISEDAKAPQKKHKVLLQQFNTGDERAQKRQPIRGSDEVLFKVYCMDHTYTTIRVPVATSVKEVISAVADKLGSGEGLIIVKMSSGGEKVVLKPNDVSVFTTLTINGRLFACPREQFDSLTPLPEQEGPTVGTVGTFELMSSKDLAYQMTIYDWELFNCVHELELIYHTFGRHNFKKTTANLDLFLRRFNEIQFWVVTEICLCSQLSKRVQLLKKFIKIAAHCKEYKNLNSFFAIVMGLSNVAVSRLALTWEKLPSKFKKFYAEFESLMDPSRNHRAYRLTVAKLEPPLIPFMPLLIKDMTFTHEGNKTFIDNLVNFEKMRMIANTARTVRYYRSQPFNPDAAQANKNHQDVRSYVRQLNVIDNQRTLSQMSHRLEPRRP
UniProt O43819, sequence (O43819 whole entry, looked up): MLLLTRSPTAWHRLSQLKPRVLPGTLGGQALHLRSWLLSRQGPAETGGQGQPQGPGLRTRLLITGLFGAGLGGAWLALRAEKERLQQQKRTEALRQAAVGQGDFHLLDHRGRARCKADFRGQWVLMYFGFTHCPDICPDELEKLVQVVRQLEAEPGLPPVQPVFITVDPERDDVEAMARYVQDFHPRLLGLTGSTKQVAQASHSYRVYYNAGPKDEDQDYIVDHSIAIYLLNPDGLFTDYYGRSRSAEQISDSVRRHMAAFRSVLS
UniProt Q04206, sequence (Q04206 whole entry, looked up): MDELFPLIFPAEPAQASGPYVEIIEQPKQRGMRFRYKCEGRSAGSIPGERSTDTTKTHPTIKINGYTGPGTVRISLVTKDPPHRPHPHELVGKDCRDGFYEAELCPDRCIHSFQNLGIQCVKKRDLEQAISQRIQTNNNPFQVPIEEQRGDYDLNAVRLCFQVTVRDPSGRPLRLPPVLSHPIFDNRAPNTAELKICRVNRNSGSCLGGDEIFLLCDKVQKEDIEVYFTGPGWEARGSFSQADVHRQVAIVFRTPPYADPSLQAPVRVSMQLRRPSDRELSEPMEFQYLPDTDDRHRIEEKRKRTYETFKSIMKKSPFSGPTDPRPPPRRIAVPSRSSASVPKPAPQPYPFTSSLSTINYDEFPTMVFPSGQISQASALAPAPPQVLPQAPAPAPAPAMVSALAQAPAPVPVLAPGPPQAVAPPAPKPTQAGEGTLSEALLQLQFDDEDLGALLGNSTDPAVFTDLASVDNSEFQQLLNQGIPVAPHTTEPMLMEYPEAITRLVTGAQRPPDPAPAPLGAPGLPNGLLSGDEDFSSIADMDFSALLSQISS
UniProt Q9NRX5, sequence (Q9NRX5 whole entry, looked up): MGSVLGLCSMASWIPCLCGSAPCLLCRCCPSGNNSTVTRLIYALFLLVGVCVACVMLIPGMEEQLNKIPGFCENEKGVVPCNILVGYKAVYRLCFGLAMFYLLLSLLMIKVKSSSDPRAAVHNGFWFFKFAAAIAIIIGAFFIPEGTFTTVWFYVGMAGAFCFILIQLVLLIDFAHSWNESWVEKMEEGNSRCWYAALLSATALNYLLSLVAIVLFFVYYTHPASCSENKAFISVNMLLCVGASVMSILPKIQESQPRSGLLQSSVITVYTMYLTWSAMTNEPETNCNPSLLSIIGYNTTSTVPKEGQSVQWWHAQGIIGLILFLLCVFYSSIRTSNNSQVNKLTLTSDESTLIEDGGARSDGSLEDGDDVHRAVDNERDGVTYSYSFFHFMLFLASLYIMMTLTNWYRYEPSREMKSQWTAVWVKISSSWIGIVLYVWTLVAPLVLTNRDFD
UniProt Q9BY78, sequence (Q9BY78 whole entry, looked up): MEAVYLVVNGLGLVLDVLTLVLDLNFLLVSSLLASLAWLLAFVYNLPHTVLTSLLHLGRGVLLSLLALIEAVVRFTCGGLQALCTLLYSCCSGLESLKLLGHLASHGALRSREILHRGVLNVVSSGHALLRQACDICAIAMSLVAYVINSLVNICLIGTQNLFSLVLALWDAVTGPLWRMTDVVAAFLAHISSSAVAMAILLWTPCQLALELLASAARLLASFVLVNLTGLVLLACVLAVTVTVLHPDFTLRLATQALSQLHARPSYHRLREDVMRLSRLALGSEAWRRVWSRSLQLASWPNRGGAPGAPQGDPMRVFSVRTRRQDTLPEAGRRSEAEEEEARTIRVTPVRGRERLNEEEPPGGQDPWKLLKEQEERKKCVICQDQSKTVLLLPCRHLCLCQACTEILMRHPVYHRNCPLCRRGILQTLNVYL
UniProt Q96LZ7, sequence (Q96LZ7 whole entry, looked up): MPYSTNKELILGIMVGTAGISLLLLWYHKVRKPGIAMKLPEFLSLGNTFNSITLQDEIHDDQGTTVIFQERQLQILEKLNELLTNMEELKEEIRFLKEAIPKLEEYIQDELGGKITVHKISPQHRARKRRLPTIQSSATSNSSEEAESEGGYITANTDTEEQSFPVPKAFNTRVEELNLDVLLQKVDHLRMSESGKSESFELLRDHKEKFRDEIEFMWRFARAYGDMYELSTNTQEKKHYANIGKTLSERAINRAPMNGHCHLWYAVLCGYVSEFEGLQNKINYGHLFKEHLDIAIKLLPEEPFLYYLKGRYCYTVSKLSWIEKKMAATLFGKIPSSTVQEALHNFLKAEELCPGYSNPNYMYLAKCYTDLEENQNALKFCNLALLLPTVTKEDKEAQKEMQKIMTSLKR

| Target | log2 fold change (bafetinib) | log2 fold change [1] | log2 fold change (nilotinib) | log2 fold change [2] | log2 fold change [3] | log2 fold change [4] | log2 fold change [5] | log2 fold change (tipifarnib) | log2 fold change (mubritinib) | log2 fold change (dasatinib) |
| --- | --- | --- | --- | --- | --- | --- | --- | --- | --- | --- |
| RNF185 (UniProt Q96GF1) | 0.189 | -0.037 | -0.027 | -0.001 | -0.022 | 0.089 | 0.218 | 0.045 | 0.057 | – |
| RPS3A (UniProt D6R9B6) | – | – | – | – | – | – | – | – | – | 0.155 |
| RBBP6 (UniProt Q7Z6E9) | -0.018 | -0.004 | 0 | -0.031 | -0.003 | 0.003 | -0.01 | -0.058 | -0.171 | – |
| RNF220 isoform 3 (UniProt Q5VTB9) | – | – | – | – | – | – | – | -0.282 | – | – |
| RABGAP1L isoform 5 (UniProt Q5R372) | -0.031 | – | 0.112 | -0.003 | -0.047 | -0.002 | – | 0.073 | 0.036 | -0.054 |
| RICTOR isoform 3 (UniProt Q6R327) | – | 0.141 | -0.102 | 0.176 | -0.023 | – | – | -0.052 | – | -0.044 |
| SAFB2 (UniProt K7EQU4) | -0.053 | – | 0.155 | 0.162 | -0.113 | – | – | – | – | – |
| SCO2 (UniProt O43819) | -0.058 | -0.014 | – | – | – | 0.107 | 0.039 | 0.014 | -0.035 | -0.042 |
| RPS3 (UniProt E9PJN9) | – | 0.076 | – | – | – | – | -0.159 | – | – | -0.207 |
| SDC3 (UniProt O75056) | – | 0.419 | -0.004 | 0.07 | -0.036 | -0.019 | – | – | – | 0.073 |
| RAPGEF4 (UniProt Q8WZA2) | -0.075 | – | – | – | – | 0.201 | – | – | 0.038 | 0.088 |
| RELA (UniProt Q04206) | -0.04 | 0.006 | -0.023 | -0.295 (active) | -0.031 | 0.04 | -0.047 | -0.04 | 0.044 | – |
| RALGPS2 (UniProt Q86X27) | -0.072 | -0.001 | – | – | – | 0.043 | – | – | -0.198 | -0.011 |
| RPS19 (UniProt M0R2L9) | – | – | 0.116 | 0 | -0.267 | – | – | -0.126 | 0.229 | – |
| RNF26 (UniProt Q9BY78) | 0.083 | 0.111 | – | – | – | – | -0.011 | – | – | – |
| SERINC1 (UniProt Q9NRX5) | -0.135 | – | 0.121 | 0.081 | -0.064 | – | 0.054 | -0.112 | 0.057 | -0.034 |
| RMDN2 isoform 2 (UniProt Q96LZ7) | – | – | -0.556 | 0.661 | -0.115 | – | -0.104 | – | -0.231 | – |
